TMEM16A act = mouse TMEM16A channel activation, primary screen | Q8BHY3 | HEK293 TMEM16A/YFP-H148Q/I152L, iodide quench fluorescence; stronger effect = lower value | B-score at 10 µM | 0.3% of 340,000 active;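 active = fluorescence-ratio B-score plate-corrected deviation score at least 3 library SD below zero, with starting fluorescence score within 5 deviations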;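 also: channel opened by trigger with iodide after compound preincubation; score built on the fluorescence ratio of max minus min over baseline; more negative score means more quench and so TMEM16A activation or potentiation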
PKA-R2B activ = activators of human PKA-R2B complex; P22694+P31323; PKA-R2B holoenzyme dissociation, Cy5-IP20 fluorescence polarization; R2B truncated from residue 108, S112A mutant; 0% DMSO only, 100% 113 µM cGMP; activation, % at 11.4 µM; 0.079% of 340,000 active; AID 504700;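 active = activation above a cutoff set at the mean over all compounds plus 3 SD, cut at about 18% in these data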;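 also: higher means more holoenzyme dissociation and a rise in polarization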
ANO1 block = blocks the mouse calcium-activated chloride channel TMEM16A. 1.2% of 310,000 active. AID 588511. HEK293 TMEM16A/YFP iodide influx fluorescence, ionomycin. Q8BHY3. normalized B-score (activity score, 25-100; higher = stronger inhibition) at 10 µM;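 active = ratio plate-corrected score three or more library SD toward inhibition, starting fluorescence score within five deviations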;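 also: score derived from kinetic fluorescence span divided by baseline fluorescence per well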
CHT PAM = allosteric activators of human choline transporter CHT | Q9GZV3 | CHT-expressing cells, membrane potential dye, choline EC20; stronger effect = higher value; LV-AA mutant CHT in HEK293 cells | B-score at 10 µM | 0.49% of 310,000 active;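 active = initial fluorescence not abnormally high and integrated response B-score, plate-corrected, over 3 SD above library mean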
Target sequence (Q9GZV3 whole entry, looked up): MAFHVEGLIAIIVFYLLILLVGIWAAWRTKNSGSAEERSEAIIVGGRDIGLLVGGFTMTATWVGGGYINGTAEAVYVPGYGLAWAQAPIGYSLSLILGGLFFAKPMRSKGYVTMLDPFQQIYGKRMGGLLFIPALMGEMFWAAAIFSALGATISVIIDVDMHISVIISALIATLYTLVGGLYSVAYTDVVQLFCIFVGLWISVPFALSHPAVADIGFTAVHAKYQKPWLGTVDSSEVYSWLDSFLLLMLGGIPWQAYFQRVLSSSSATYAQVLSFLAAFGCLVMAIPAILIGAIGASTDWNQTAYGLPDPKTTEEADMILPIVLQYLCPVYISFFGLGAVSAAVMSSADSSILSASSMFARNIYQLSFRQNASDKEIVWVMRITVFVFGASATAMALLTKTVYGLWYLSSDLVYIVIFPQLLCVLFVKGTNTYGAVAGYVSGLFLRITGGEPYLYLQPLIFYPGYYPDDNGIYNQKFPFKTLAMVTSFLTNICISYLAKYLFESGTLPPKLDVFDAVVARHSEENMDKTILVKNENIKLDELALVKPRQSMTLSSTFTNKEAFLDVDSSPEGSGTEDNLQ
CHT inh = inhibits the human high affinity choline transporter. 0.86% of 310,000 active. CHT-expressing cells, membrane potential dye, choline response; stronger effect = lower value. AID 488975. B-score at 10 µM. Q9GZV3;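 active = B-score over 3 SD under the library average, and starting fluorescence ratio not unusually high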;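 also: choline stimulus applied at its EC90 after an EC20 pre-addition; B-score computed on integrated fluorescence ratio after choline addition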
PKA-R1A activ = activators of PKA-R1A complex | AID 504707 | 0.083% of 340,000 active | PKA-R1A dissociation, Cy5-IP20 fluorescence polarization; scaled: DMSO 0%, 113 µM cGMP 100% | activation, % at 11.4 µM;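 active = percent activation above the mean of all tested compounds plus 3 SD, cut at about 19% in these data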;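 also: higher means more PKAc released from R1A so a rise in polarization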
CHT block conf = confirmation of human choline transporter CHT inhibitors. shares compounds with CHT inh. CHT-expressing cells, choline membrane potential dye; LV-to-AA substituted CHT, HEK293 cells. CHT activity remaining % of control (stronger effect = lower value), % at 10 µM. 70% of 2,400 active;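 active = choline transporter activity left, mean of duplicates at 10 µM, below buffer-only control mean minus 3 SD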;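 also: depolarization triggered by choline at its EC90 following an EC20 pre-addition; 0% = hemicholinium-3 full block and 100% = buffer-only control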
HEK293 CHT ctr = counter-screen for CHT inhibitors: effect in parental HEK293 cells; AID 493222; membrane potential ratio readout (active if shifted either direction beyond buffer ±3SD; no single direction) at 10 µM; shares compounds with CHT inh; membrane potential dye, choline response; active = decrease or increase beyond buffer ±3SD; 4% of 2,400 active;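 also: parental cells lack the transporter so any hit is non-specific; ratio is peak minus trough fluorescence over baseline after EC90 choline challenge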
Active calls of the source: *; i = inactive; · = no result given. Hits are enriched below; roughly 2.5% of the tested compounds scored in any of these assays.

SMILES	TMEM16A act	PKA-R2B activ	ANO1 block	CHT PAM	CHT inh	PKA-R1A activ	CHT block conf	HEK293 CHT ctr
C/C(=N\NC(=O)CNC(=O)c1ccc(F)cc1)c1ccco1	i	1.1	i	i	i	-5.1	·	·
CC(=O)c1cccc(NC(=O)c2cccc(S(=O)(=O)N3CCOCC3)c2)c1	i	5.9	i	i	i	-16.1	·	·
COc1ccccc1N1CCN(C2CCCN(C(=O)CN3CCCCC3=O)C2)CC1 (centres undefined)	i	7.8	i	i	i	6.3	·	·
CCN1CCN(Cc2nnc(-c3ccccc3)o2)CC1	i	-5.2	i	i	i	1.2	·	·
Cc1cccn2c(CNCC3OCCc4ccccc43)c(C(=O)N3CCCCC3)nc12 (centres undefined)	i	-16.8	i	i	-6.57*	-13.0	48.2%*	-13.2*
CCn1c(SCc2nc(-c3ccc(OC)c(OC)c3)no2)nnc1-c1cccs1	i	-0.2	i	i	-8.64*	-0.9	41.7%*	i
CCCCc1cc(=O)oc2cc(OCC(=O)Nc3cccnc3)c(Cl)cc12	i	8.5	i	i	i	-6.0	·	·
CN(CC(=O)Nc1ncn[nH]1)S(=O)(=O)c1ccc(Cl)cc1	i	-0.1	i	i	i	-5.0	·	·
COc1ccccc1C(CNc1ccc(S(=O)(=O)N2CCCC2)cc1[N+](=O)[O-])N(C)C (centres undefined)	i	-3.6	i	i	i	-3.9	·	·
CCN(Cc1ccccc1)C(=O)c1cc2c(OC)c(OC)c(OC)cc2[nH]1	·	1.1	i	i	i	-4.2	·	·
CCCCCc1c2c(cc(O)c1C(=O)O)OC(=O)c1c(cc(OC)cc1C(=O)CCCC)O2	i	-0.4	100*	i	-5.33*	-5.0	35.3%*	i
Nc1nc(SCC(=O)NC2CCCCC2)n[nH]1	i	-10.6	i	i	i	4.9	·	·
CC(=O)NC(CC(=O)NCCN1C(=O)S/C(=C\c2ccccc2)C1=O)c1ccccc1 (centres undefined)	i	-12.6	i	i	-5.66*	-7.0	57.2%*	i
COc1ccc(-c2cn(Cc3ccc(C(N)=O)cc3)c(CCN)n2)cc1	i	8.1	i	i	-8.1*	-0.8	i	i
CN(C(=O)COC(=O)c1ccccc1SCC(=O)N1CCCC1)c1ccccc1	i	-2.0	i	i	i	7.0	·	·
O=C(Cn1cnc(S(=O)(=O)N2CCOCC2)c1)Nc1ccc(OC(F)(F)F)cc1	i	-0.2	i	i	i	-5.4	·	·
COc1ccccc1C(=O)NNC(=S)NC(=O)c1sc2ccccc2c1Cl	-6.16*	-2.9	100*	i	-6.63*	-3.2	57.3%*	i
Cc1ccc(NC(=O)CCc2c(C)nn(-c3ccc(N4CCCCC4)nn3)c2C)cc1	i	2.5	i	i	i	6.2	·	·
O=C(N/N=C/c1cccs1)c1n[nH]c2c1CCCC2	i	-7.5	i	i	-6.02*	2.6	i	i
c1cn(C23CC4CC(CC(C4)C2)C3)cn1	i	-10.9	i	i	-13.6*	12.2	-3.7%*	i
Cc1[nH]n(-c2cccc(Cl)c2)c(=O)c1-c1ccccc1	i	-7.0	i	i	-6.12*	-5.3	67.5%*	i
Cc1ccccc1C(=O)N1CCCN(C(=O)c2ccccc2C)CC1	i	7.2	i	i	-6.81*	-9.0	i	i
CCN(CC)CCN1CCn2c3c(c4cc(C)ccc42)CCCC31 (centres undefined)	i	-2.4	i	i	i	-1.1	·	·
COc1ccc(Cl)c2sc(N(CCN(C)C)C(=O)c3ccc4c(c3)OCCO4)nc12	i	-17.1	i	i	-9.78*	-4.9	35.8%*	i
O=C(Nc1ccccc1N1CCN(C(=O)c2ccc(Cl)cc2)CC1)c1cccc([N+](=O)[O-])c1	i	-3.6	i	i	i	7.7	·	·
SMILES	TMEM16A act	PKA-R2B activ	ANO1 block	CHT PAM	CHT inh	PKA-R1A activ	CHT block conf	HEK293 CHT ctr
CC(NC(=O)C1c2ccccc2Oc2ccccc21)C1CCCO1 (centres undefined)	i	-3.4	i	i	-5.72*	-1.8	67.9%*	i
COc1ccc(CN2CCN(C(C)C)C(CCO)C2)cc1Cn1cccn1 (centres undefined)	i	1.5	i	i	-11.9*	-13.1	6.3%*	i
Cc1cc(NC(=O)CCC(=O)N(CC(=O)NC2CCCC2)c2ccc(C(C)C)cc2)no1	i	2.1	i	i	i	-0.2	·	·
O/N=C/c1ccnc(SCc2ccccc2)n1	i	4.5	i	i	-5.08*	0.1	59.1%*	i
COc1ccccc1C(=O)NC1CCN(C(=S)NCCc2ccccc2)CC1	i	1.0	i	i	-6.28*	-11.5	49.8%*	i
Cc1ccc(S(=O)(=O)CC(O)COc2ccc(F)cc2Cl)cc1 (centres undefined)	i	-5.1	i	i	-6.65*	-10.3	54.2%*	i
Cc1ccc(NC(=O)CN2C(=O)NC(Cc3c[nH]c4ccccc34)C2=O)cc1S(=O)(=O)N1CCCCC1 (centres undefined)	i	0.7	i	i	i	-7.1	·	·
CCCC[n+]1c(C)sc2cc(OC)ccc21	i	-13.3	i	i	i	12.7	·	·
CC(=O)/C(=N/Nc1ccccc1)Sc1nnc(C(O)c2ccccc2)n1-c1ccccc1 (centres undefined)	i	4.4	i	i	-4.99*	-10.2	i	i
Cc1ccc(Nc2nnc(-c3ccccc3N)o2)cc1C	i	-2.3	i	i	i	-10.5	·	·
CCCCCc1nc2sc3c(c2c(=O)n1NC(=O)c1ccc([N+](=O)[O-])cc1)CC(C)(C)OC3	i	2.2	25*	i	-12.2*	-12.1	28.3%*	i
Cc1ccc(NS(=O)(=O)c2cccc(C(=O)NCC(c3ccco3)N3CCCCC3)c2)cc1 (centres undefined)	i	-9.3	i	i	-13.2*	0.2	2.4%*	i
N/C(=N\O)c1ccc(N2CCN(c3ncccc3C(F)(F)F)CC2)nc1	i	4.5	i	i	-5.66*	7.2	45.2%*	i

Screens (PubChem BioAssay)
